Screening results: PubChem BioAssay, National Center for Advancing Translational Sciences (NCATS)
Sampled rows, rich in hits. Any-hit rate of the full collection: about 10%.
PNC assembly inh: High Content Assay for Compounds that inhibit the Assembly of the Perinucleolar Compartment; actives 3.1% (n = 140,000); AID 2417, 2010; PC3M PTB-GFP, PNC prevalence imaging, 16 h; active compounds read low; activity change (PNC), negative = inhibition, % at 10 µM;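 active = readout at or below -70, meaning at least 70% loss of cells showing the perinucleolar compartment, a nuclear body marking cancer cells; inconclusive = readout between -30 and a set limit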;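 also: plate controls were DMSO wells for no effect and camptothecin positive control wells for full effect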
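Compounds are pinned in duplicate onto adhered PC3M cells stably expressing GFP-tagged PTB and incubated 16 h at 37 C. Cells are then fixed, nuclei stained with Hoechst, and PNC-positive cells counted.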
Lamin A splicing: qHTS Assay for Modulators of Lamin A Splicing. HeLa LMNA splicing GFP/RFP minigene ratio, 48 h. actives 0.01% (n = 200,000). Potency, µM (top dose mostly 46.1 µM), for the others: at the highest dose ratio change, negative = inhibition, actives largely listed as inhibitors. AID 1487, 2009; active = well fitted inhibition curve with a large enough effect in the signal ratio, with a control signal flat, not every such curve was filed as active; inconclusive = small, poorly fitted or top-dose-only effect, or effect the other way, or a change in a side signal; the % refers to the signal ratio; also: potency is read from the fitted curve at half-maximal effect
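S3 HeLa cells stably expressing lamin A-EGFP splicing minigene plus DsRed2, 600 cells/well, 48 h compound exposure at 37C. Laser-scanning cytometry; analysed as GFP (500-530 nm)/RFP (575-640 nm) total intensity ratio; 0.5% DMSO vehicle.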
HPGD inh: qHTS Assay for Inhibitors of HPGD (15-Hydroxyprostaglandin Dehydrogenase); 15-hydroxyprostaglandin dehydrogenase [NAD(+)] (Homo sapiens), P15428; purified HPGD, NADH fluorescence kinetic, PGE2 substrate; Potency, µM, for the others: at the highest dose activity change, negative = inhibition, hits mostly inhibitors; actives 4.3% (n = 150,000); AID 894, 2007; also: potency is read from the fitted curve at half-maximal effect
Target sequence (P15428 whole entry, looked up): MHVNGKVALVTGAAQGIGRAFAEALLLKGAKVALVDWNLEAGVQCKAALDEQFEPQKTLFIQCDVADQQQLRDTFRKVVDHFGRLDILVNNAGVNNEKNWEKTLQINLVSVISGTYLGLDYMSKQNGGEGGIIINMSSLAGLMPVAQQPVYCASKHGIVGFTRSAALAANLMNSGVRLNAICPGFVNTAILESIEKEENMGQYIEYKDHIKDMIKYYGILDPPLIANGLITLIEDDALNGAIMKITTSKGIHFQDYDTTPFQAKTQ
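20 nM HPGD preincubated 15 min at room temperature with compound in 50 mM Tris-HCl pH 8, 0.01% Tween 20. Started with 1 mM NAD+ and 30 uM prostaglandin E2; NADH fluorescence (360/450 nm) read 5 times over 30-s intervals, last minus first.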
ALDH1A1 block: qHTS Assay for Inhibitors of Aldehyde Dehydrogenase 1 (ALDH1A1); Aldehyde dehydrogenase 1A1 (Homo sapiens), P00352; Purified ALDH1A1, NADH fluorescence, propionaldehyde substrate; Potency, µM (series often up to 75.3 µM), for the others: at the highest dose activity, negative = inhibition, actives largely listed as inhibitors; actives 7.3% (n = 220,000); AID 1030, 2008;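 also: potency is read from the fitted curve at half-maximal effect; plate controls were no enzyme wells and a reference inhibitor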
IMPase cell inh: qHTS Assay for Identifying the Cell-Membrane Permeable IMPase Inhibitors. Inositol monophosphatase 1 (Rattus norvegicus), P97697. CHO-M1 cells, IP1 accumulation, HTRF TR-FRET ratio. inhibition (IP1 accumulation), % at 46.1 µM. 120,000 tested, under 10 active. AID 901, 2007; active = well fitted curve in the direction sought with a large enough effect in the signal ratio, not every such curve was filed as active; inconclusive = small, poorly fitted or top-dose-only effect, or a change in a side signal; inactive = no such curve, though single readings can be large or run the other way; the % refers to the signal ratio;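 also: cells stimulated with carbachol in lithium chloride buffer; plate controls were DMSO basal wells for no effect and reference inhibitor wells for full effect; higher means more IMPase inhibition seen as more IP1 and lower FRET ratio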
Target sequence (P97697 whole entry, looked up): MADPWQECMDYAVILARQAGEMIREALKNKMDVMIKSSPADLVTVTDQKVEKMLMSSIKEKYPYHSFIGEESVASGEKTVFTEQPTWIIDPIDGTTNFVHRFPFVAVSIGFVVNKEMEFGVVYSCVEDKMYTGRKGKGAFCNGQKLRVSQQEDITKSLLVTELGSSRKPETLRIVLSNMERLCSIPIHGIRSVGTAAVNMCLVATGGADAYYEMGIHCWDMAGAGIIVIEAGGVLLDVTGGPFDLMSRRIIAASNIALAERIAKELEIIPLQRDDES
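CHO-M1 cells (CHO stably expressing M1 receptor), compound up to 46 uM final, stimulated with carbachol (50 uM as added) in buffer with 50mM LiCl, pH 7.4, 30 min at 37C. Cytosolic IP1 read by TR-FRET; AC50 from Hill fits.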
KinaseGlo FLuc: Counterscreen for Luciferase (Kinase-Glo TM) Inhibition | Luciferin 4-monooxygenase (Photuris pensylvanica), Q27757 | actives 0.28% (n = 200,000) | Potency, µM (highest dose often 38.3 µM), for the others: top-dose activity change, negative = inhibition, hits mostly inhibitors | Kinase-Glo luciferase, ATP luminescence, 8 min | AID 1379, 2008; active = well fitted inhibition curve with a large enough effect; inconclusive = small, poorly fitted or top-dose-only effect; also: potency is read from the fitted curve at half-maximal effect; nearly all actives have a fitted effect of over 60% in size
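Kinase-Glo luciferase light output from ATP and luciferin was measured with 10 uM ATP, within the enzyme's linear range. Buffer: 50 mM imidazole pH 7.2, 50 mM KCl, 7 mM MgCl2, 0.01% Tween 20, 0.05% BSA; luminescence read after 8 min at ambient temperature.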
Active calls of the source: *; [ ] = another dose, or the depositor's remark. Unless noted, calls follow the shape of the dose curve; as a rule, active = well fitted inhibition curve with a large enough effect (not every such curve was filed as active); inconclusive = small, poorly fitted or top-dose-only effect, or another doubt; inactive = no such curve, though single readings can be large or run the other way. Unless noted, % is scaled to controls: 0 for no effect and ±100 for the full control effect.

How did Cc1cc(/C=N/Nc2ccc([N+](=O)[O-])cn2)c(C)n1-c1ccccc1 do in these assays?
PNC assembly inh: -1; Lamin A splicing: -9%; HPGD inh: -7%; ALDH1A1 block: inconclusive; IMPase cell inh: 2; KinaseGlo FLuc: 13%

How did Cc1cc(=O)c2cc(Cl)ccc2[nH]1 do in these assays?
PNC assembly inh: -28; Lamin A splicing: -8%; HPGD inh: inconclusive; ALDH1A1 block: 14%; IMPase cell inh: 0; KinaseGlo FLuc: -3%

How did CCS(=O)(=O)N1CC(=O)N(c2cc(C)ccc2C)C(C)(C(=O)NC2CCCCC2)C1 (stereo not given) do in these assays?
Lamin A splicing: 8%[46 µM]

How did Cc1ccc(SCCC(=O)N2CCCC2)cc1 do in these assays?
PNC assembly inh: inconclusive; Lamin A splicing: inconclusive; HPGD inh: 14µM*; ALDH1A1 block: inconclusive; IMPase cell inh: 4; KinaseGlo FLuc: -2%

How did CCOC(=O)C1CCN(CC(O)COc2ccc(C(C)(C)CC)cc2)CC1 (stereo not given) do in these assays?
PNC assembly inh: -81*; Lamin A splicing: 3%; HPGD inh: -6%; ALDH1A1 block: -5%; IMPase cell inh: 7; KinaseGlo FLuc: -1%

How did CC(CCc1ccccc1)NC(=O)C1CCN(C(=O)c2sccc2-n2cccc2)CC1 (stereo not given) do in these assays?
PNC assembly inh: 32; Lamin A splicing: -2%; HPGD inh: -9%; ALDH1A1 block: 0.35µM*; IMPase cell inh: 3; KinaseGlo FLuc: 0%

How did COc1cc(C2c3c(oc4ccccc4c3=O)C(=O)N2c2nncs2)cc(OC)c1OC (stereo not given) do in these assays?
IMPase cell inh: 3

How did O=C(NP(=O)(N1CCCC1)N1CCCC1)C1=C(N2CCOCC2)/C(=C/c2cccc([N+](=O)[O-])c2)CC1 do in these assays?
Lamin A splicing: -20%[46 µM]; ALDH1A1 block: 10µM*; KinaseGlo FLuc: 1%

Results for Cc1nc(N[C@@H](Cc2ccccc2)C(=O)O)c2oc3ccccc3c2n1 ?
PNC assembly inh: 52; Lamin A splicing: 1%[0.0737 µM]; HPGD inh: -15%; ALDH1A1 block: 18µM*; IMPase cell inh: -4; KinaseGlo FLuc: 3%

Results for Cc1ccc(NC(=O)/C=C/C(=O)O)c([N+](=O)[O-])c1 ?
PNC assembly inh: -22; Lamin A splicing: -3%; HPGD inh: -7%; ALDH1A1 block: 18µM*; IMPase cell inh: -8; KinaseGlo FLuc: 3%

How did COc1ccc2c(C)cc(=S)[nH]c2c1 do in these assays?
Lamin A splicing: -3%[46 µM]; ALDH1A1 block: 32µM*; KinaseGlo FLuc: 3%

What do the screens show for `CC(=O)c1ccccc1NC(=O)Cn1c(=O)cnc2ccccc21`?
PNC assembly inh: inconclusive; Lamin A splicing: inconclusive; HPGD inh: -14%; ALDH1A1 block: 1.8µM*; KinaseGlo FLuc: 2%

How did CCn1ccc2cc(S(=O)(=O)N3CCCN(C(=O)Nc4ccc(C)cc4)CC3)ccc21 do in these assays?
Lamin A splicing: 0%[46 µM]

What do the screens show for `COc1cc2c(cc1OC)/C(=C/C#N)NC(C)(C)C2`?
PNC assembly inh: inconclusive; Lamin A splicing: -4%; HPGD inh: -21%; ALDH1A1 block: 2µM*; IMPase cell inh: 10; KinaseGlo FLuc: -3%

Results for Cc1onc(-c2ccccc2)c1CNS(=O)(=O)c1cccc(Br)c1 ?
ALDH1A1 block: 2.8µM*

Results for CC1(C)[C@@H]2CC[C@]1(C)[C@@H](OC(=O)/C=C\c1ccccc1)C2 ?
HPGD inh: -10%; ALDH1A1 block: -1%[13.5 µM]; KinaseGlo FLuc: 3%[7.66 µM]

What do the screens show for `COc1ccc(CCNC(=O)c2cc(-c3cc(C)ccc3O)n[nH]2)cc1OC`?
PNC assembly inh: inconclusive; Lamin A splicing: -13%; HPGD inh: 4µM*; ALDH1A1 block: 2%; IMPase cell inh: 13; KinaseGlo FLuc: 2%

What do the screens show for `COc1ccc(-c2c(C#N)c(N)nc3sc(C(=O)c4ccccc4)c(N)c23)cc1`?
PNC assembly inh: -17; Lamin A splicing: -17%; HPGD inh: inconclusive; ALDH1A1 block: 4µM*; IMPase cell inh: inconclusive; KinaseGlo FLuc: 3%

What do the screens show for `C#CCCCC(=O)Nc1ccccc1`?
HPGD inh: -6%; ALDH1A1 block: -3%; KinaseGlo FLuc: -2%

Results for CC(C)[C@H](NC(=O)CNC(=O)OC(C)(C)C)C(=O)N[C@H](C=O)C(C)C ?
ALDH1A1 block: -4%

Results for CCC(=O)Nc1nnc(C)s1 ?
PNC assembly inh: -106*; Lamin A splicing: -2%; HPGD inh: 1%; ALDH1A1 block: -7%; IMPase cell inh: 2; KinaseGlo FLuc: 3%

How did Nc1nc(SC/C=C\c2ccccc2)c2[nH]cnc2n1 do in these assays?
HPGD inh: -8%; ALDH1A1 block: 11%[13.5 µM]; KinaseGlo FLuc: -6%[7.66 µM]

How did O=C(Nc1ccncc1)c1ccc2c(c1)C(=O)N(C1CCCCC1)C2=O do in these assays?
PNC assembly inh: 23; Lamin A splicing: inconclusive; HPGD inh: -11%; ALDH1A1 block: 7.1µM*; IMPase cell inh: 8; KinaseGlo FLuc: -1%

What do the screens show for `CC(=O)Nc1ccc(C(=O)CSc2nc3ccccc3n2CC(=O)N2CCCC2)cc1`?
PNC assembly inh: 36; Lamin A splicing: -4%; HPGD inh: inconclusive; ALDH1A1 block: 25µM*; IMPase cell inh: 4; KinaseGlo FLuc: 12%

What do the screens show for `CCOC(=O)/C(C#N)=C\C1=C(N2CCCC2)CC(C)(C)OC1`?
PNC assembly inh: 8; Lamin A splicing: -4%; HPGD inh: -21%; ALDH1A1 block: 14µM*; IMPase cell inh: -5; KinaseGlo FLuc: -2%

What do the screens show for `CCc1ccc(NC(=O)CSC2=Nc3ccccc3C3=NC(CCC(=O)NCc4ccccc4OC)C(=O)N23)cc1` (stereo not given)?
Lamin A splicing: -23%[46 µM]

Results for CC1=C(C)CC(C(=O)Nc2cccc(Cl)c2)C(C(=O)O)C1 (stereo not given) ?
PNC assembly inh: inconclusive; Lamin A splicing: 17%; HPGD inh: inconclusive; ALDH1A1 block: inconclusive; IMPase cell inh: -9; KinaseGlo FLuc: 1%

Results for COc1nc(NCCO)nc(Nc2ccc([N+](=O)[O-])cc2)n1 ?
PNC assembly inh: 22; Lamin A splicing: -12%; HPGD inh: 20µM*; ALDH1A1 block: inconclusive; IMPase cell inh: 1; KinaseGlo FLuc: 7%

What do the screens show for `COc1ccc(CNc2ncncc2-c2cccc(NS(C)(=O)=O)c2)c(OC)c1`?
Lamin A splicing: 3%; ALDH1A1 block: 9%
